The list is not random: actives were taken first. Their share in the collection is about 2%.
TDP43 rescue – TDP-43 toxicity inhibition in yeast; TDP-43 expressing yeast growth rescue, BacTiter-Glo, 24 h; AID 652104; 1.8% of 410,000 active; Potency, µM (series often up to 46.1 µM), without a hit: top-dose growth rescue (activation), most hits filed as activators; also: % of control where 0% means no effect; nearly all actives have a fitted effect of over 50% in size
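Luminescence from BacTiter-Glo reports growth of TDP-43-expressing yeast after 24 hr at 30 deg C with compound. Cells were raffinose-pregrown to mid-log, then seeded in galactose medium at OD600=0.02.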
FUS yeast rescue – rescues growth of FUS-expressing yeast; S. cerevisiae FUS-expressing, growth rescue, OD600, 24 h; Potency, µM (highest dose often 76.6 µM), actives largely listed as activators; 0.24% of 390,000 active;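 also: plate controls were DMSO vehicle for no effect and reference control for full effect; nearly all actives have a fitted effect of over 55% in size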
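Steps: raffinose overnight preculture; dilution to OD 0.005 in 2% galactose minimal medium; compound addition (concentration series); 24hr at 30C, 99% humidity; absorbance read at 600 nm.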
aSyn yeast inh – inhibitors of alpha-synuclein toxicity in yeast; Yeast expressing alpha-synuclein, growth rescue, BacTiter-Glo, 24 h; Potency, µM (series often up to 46.1 µM), inactives show at the top dose growth rescue (activation), usual class: activators; 0.14% of 370,000 active; also: % of control where 0% means no effect; nearly all actives have a fitted effect of over 65% in size
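Galactose-induced alpha-syn yeast (OD600=0.02, raffinose-pregrown) + pinned cpd, 24 hr, 30 deg C; growth by BacTiter-Glo luminescence. Growth restoration scores as activation.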
Abeta rescue – compounds reversing amyloid beta toxicity in yeast | yeast expressing A-beta42, growth rescue, OD600, 48 h; response scale: 0% DMSO, 100% iron-clioquinol control | Potency, µM (doses to about 46.1 µM), actives largely listed as activators | 0.063% of 410,000 active | AID 1347071; also: nearly all actives have a fitted effect of over 55% in size
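Yeast growth medium received pinned compounds, then yeast cells expressing toxic A-beta were added; plates incubated at 30 C for 48 hr. Growth read as absorbance at 600 nm, normalized to DMSO and equimolar FeCl3 plus clioquinol controls.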
GRP78 ERSR act – induces the endoplasmic reticulum stress response in human glioma cells. U87-MG GRP78 promoter luciferase reporter, 16 h. Potency, µM, without a hit: top-dose activation, usual class: activators. 0.02% of 420,000 active; also: series mostly up to about 76 µM; % of control where 0% means no effect; nearly all actives have a fitted effect of over 35% in size
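Stably transfected U87-MG human glioma cells carrying a GRP78-based luminescent sensor were seeded at 1000 cells/well, pin-dosed with compounds and incubated 16 h. Luciferase reagent was then added, and end-point luminescence was read after 10 min at room temperature.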
MBNL1 CUG block – MBNL1-poly(CUG) RNA binding inhibition; Potency, µM (series often up to 57.5 µM), for inactives: at the top dose activity change, negative = inhibition, usual class: inhibitors; 0.036% of 280,000 active; TR-FRET MBNL1-His/biotin-(CUG)12 binding, 665/545 ratio; Q9NR56; AID 2675; active = well fitted inhibition curve with a large enough effect in the signal ratio, with a control signal flat, not every such curve was filed as active; inconclusive = small, poorly fitted or top-dose-only effect, or effect the other way, or a change in a side signal; inactive = no such curve, though single readings can be large or run the other way; the % refers to the signal ratio; also: % is scaled to controls: 0 for no effect and ±100 for the full control effect
Target sequence (Q9NR56 whole entry, looked up): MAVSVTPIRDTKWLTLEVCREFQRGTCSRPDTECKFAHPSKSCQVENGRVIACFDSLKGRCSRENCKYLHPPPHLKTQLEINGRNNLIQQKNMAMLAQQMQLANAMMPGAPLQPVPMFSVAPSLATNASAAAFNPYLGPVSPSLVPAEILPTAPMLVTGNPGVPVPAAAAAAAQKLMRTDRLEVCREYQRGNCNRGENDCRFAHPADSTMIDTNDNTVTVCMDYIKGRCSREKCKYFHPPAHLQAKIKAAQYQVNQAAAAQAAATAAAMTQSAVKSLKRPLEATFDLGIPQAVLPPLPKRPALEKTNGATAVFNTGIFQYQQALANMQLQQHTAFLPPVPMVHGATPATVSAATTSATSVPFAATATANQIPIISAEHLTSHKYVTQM
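His-tagged MBNL1 binding to biotinylated (CUG)12 RNA was measured by TR-FRET using terbium anti-His antibody (0.055 ng/ul final) and streptavidin-XL665 (5 nM final). Compounds were titrated 92 nM to 58 uM; 60 min at room temperature.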
* = called active by the depositor; i = inactive; ? = inconclusive; . = no result shown. Unless noted, calls follow the shape of the dose curve; as a rule, active = well fitted curve in the direction sought with a large enough effect; inconclusive = small, poorly fitted or top-dose-only effect, or another doubt; inactive = no such curve, though single readings can be large; an effect the other way counts as inactive or inconclusive. Potency is read from the fitted curve at half-maximal effect.

SMILES	TDP43 rescue	FUS yeast rescue	aSyn yeast inh	Abeta rescue	GRP78 ERSR act	MBNL1 CUG block
N#CCC[C@H]1CC[C@]2(CCCN(C(=O)c3ccccc3)C2)O1	.	i	.	.	.	.
CCOC(=O)c1ccc2nc(NC(=O)C(C)C)sc2c1	10µM*	i	-6.2%	?	-3.5%	-1.3%
Cc1c(C(=O)OC(C)C(=O)N(C)Cc2ccccc2)oc2ccccc12 (configuration not stated)	35.5µM*	i	1.4%	i	2.1%	.
Cc1cnc(C(=O)NCc2c(C)ncc3c2CCN(C(=O)/C=C/c2cccs2)C3)cn1	.	.	.	.	-2.8%	.
COC(=O)c1ccc(COc2nc(C)cc(C)c2C#N)o1	-4.6%	i	4.8%	i	-1.9%	-4.4%
N#Cc1c2ccccc2nc2ccccc12	11.2µM*	i	?	i	4.2%	?
C#CCN1CC(N(C)CCOC(=O)CC2C=CCC2)CS1(=O)=O (configuration not stated)	.	i	.	.	.	.
CC(C)Cc1nc2cc(NS(=O)(=O)N(C)C)cc(C(=O)N3CCOCC3)c2n1C	.	.	.	.	0.9%	.
CN1C2=N[C@@H](c3ccccc3)CC(=O)N2/C(=C\c2ccccc2)[C@H]1c1ccccc1	.	i	.	.	.	.
Cc1cccc(C)c1NS(=O)(=O)c1ccc(-c2cnc(C3CC3)o2)cc1	25.1µM*	i	?	i	-3.9%	-0.5%
O=C(CSc1nnc(-c2ccccn2)n1-c1ccccc1)Nc1ccc2c(c1)OCCO2	.	i	.	.	.	.
CC(=O)c1ccc(C(=O)N(CCCN(C)C)c2nc3c(C)c(C)ccc3s2)cc1	-10.1%	i	.	i	-2.1%	.
Cc1cc(C(=O)NC2CCC(C)CC2)c(C)o1 (configuration not stated)	12.6µM*	i	?	i	5.2%	1.9%
Cc1nnc(SCC(=O)Nc2cc(C(C)(C)C)nn2-c2ccccc2)s1	-12.1%	.	-1.3%	i	-2.8%	-4.7%
CC(=O)N1CCN(c2cc(-c3ccccc3)nc3cc(-c4cccc(Cl)c4)nn23)CC1	2.24µM*	i	-11.2%	i	-5.6%	.
FC(F)(F)c1nnc2c(Sc3ccccc3)nc3ccccc3n12	26.2%	i	-7.0%	i	11.3%	9.8%
Cc1ccc2[nH]c(C(=O)N3CCc4c(cnc(C)c4CNC(=O)c4ccccc4F)C3)cc2c1	.	.	.	.	-3.2%	.
CN(C)S(=O)(=O)Oc1ccsc1C(=O)Nc1cccc(Cl)c1Cl	17.8µM*	i	8.7%	i	-2.5%	9.3%
COc1ccc(-c2csc(C(O)c3ccc(F)c(F)c3)n2)cn1 (configuration not stated)	22.4µM*	i	?	?	-3.5%	.
O=S(=O)(c1ccc(Cl)cc1)N1CCN=C1SCc1cccc(Cl)c1	5.1%	.	?	i	-5.5%	-5.6%
CC1(C(=O)NC(=S)N(CCC#N)c2ccccc2)CC1(Cl)Cl (configuration not stated)	11.4%	i	-1.8%	i	-5.1%	-2.6%
COc1cc(C)c(CN2CCC3(CCC(CNC(=O)c4ccnn4C)O3)CC2)cc1C (configuration not stated)	.	.	.	.	-3.6%	.
COc1cccc(C2=CC(=O)C[C@H](c3ccc4c(c3)OCO4)C2)c1OC	12.6µM*	?	-2.5%	i	5.7%	.
COc1ccc2c(c1)CCCC2NS(=O)(=O)OCC(Cl)(Cl)Cl (configuration not stated)	35.5µM*	i	-3.2%	i	-5.9%	5.4%
CC(CN(C)C)CN1c2ccccc2S(=O)(=O)c2ccccc21 (configuration not stated)	.	.	.	.	-3.8%	.
Clc1ccc(-c2n[nH]c3c2CCC3)cc1Cl	20µM*	i	-8.1%	i	-13.6%	-0.5%
O=C1NC2(CCCc3ccccc32)C(=O)N1CCOc1ccc(Br)cc1 (configuration not stated)	2.0%	i	1.3%	i	-2.7%	1.3%
Cc1cc(-c2ccc(C)c(S(=O)(=O)NCc3cccc(Br)c3)c2)on1	35.5µM*	?	1.7%	i	-1.0%	2.6%
O=C(C[C@H]1C/C=C\C[C@H](NC(=O)OCC2c3ccccc3-c3ccccc32)C(=O)O[C@H](c2ccccc2)CNC1=O)N[C@H](CO)Cc1ccccc1	8.1%	?	-1.1%	i	28.2µM*	.

High-throughput results: PubChem BioAssay, National Center for Advancing Translational Sciences (NCATS)
